# Activity calls are given as the source filed them.
# Assays:
# [1] = system: Human papillomavirus type 1a protein E7 (residues 44-93); experiment: small molecules binding HPV E7 44-93 – biochemical, small-molecule microarray, residues 44-93, 635 nm fluorescence, primary screen (AID 1108); conditions: fluorescence 635 nm, higher = more signal;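 further: E7 fragment applied at 1 µg/mL in TBST for 1 h at 4 C; score combines spot fluorescence with its signal to noise ratio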
# [2] = hepatitis C replication reporter changes, two-sided – Huh7 cells, luciferase reporter, HCV replication inhibitor project, primary screen (AID 1109); conditions: Huh7 HCV replicon luciferase reporter, 48 h; higher = more signal;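 further: huh7 hepatoma cells harbouring a luciferase neomycin HCV replicon reporter; luciferase luminescence as measure of HCV replicon replication; test concentration not given here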
# [3] = molecular target: Left-right determination factor 2 (Homo sapiens) (UniProt O00292); experiment: small molecules binding LEFTY2 protein – biochemical, small-molecule microarray, 635 nm fluorescence scan, primary screen (AID 1110); conditions: higher = more signal
# Chain of Left-right determination factor 2 (Homo sapiens) (O00292 whole entry, looked up): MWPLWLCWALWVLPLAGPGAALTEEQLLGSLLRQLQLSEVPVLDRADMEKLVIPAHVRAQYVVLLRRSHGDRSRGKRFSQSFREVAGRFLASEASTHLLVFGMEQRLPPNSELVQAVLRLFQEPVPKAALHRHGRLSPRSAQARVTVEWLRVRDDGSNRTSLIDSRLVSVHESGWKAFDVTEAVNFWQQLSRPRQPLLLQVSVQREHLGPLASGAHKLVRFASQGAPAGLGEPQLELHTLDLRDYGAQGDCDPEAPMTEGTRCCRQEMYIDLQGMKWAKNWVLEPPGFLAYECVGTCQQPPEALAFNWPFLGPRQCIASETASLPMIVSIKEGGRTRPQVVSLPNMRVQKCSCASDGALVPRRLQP
# [4] = molecular target: Calmodulin-1 (Homo sapiens) (UniProt P0DP23); experiment: small molecules binding calmodulin-1 with EGTA – biochemical, small-molecule microarray, Cy5-labelled CALM1, profiling panel (AID 1111); conditions: Cy5-CALM1 binding fluorescence, higher = more signal;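 further: labelled calmodulin applied in Tris saline Tween buffer holding calcium plus EGTA and DTT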
# [5] = molecular target: Calmodulin-1 (Homo sapiens) (UniProt P0DP23); experiment: small molecules binding Ca-loaded calmodulin-1 – biochemical, small-molecule microarray, Cy5-labelled CALM1, plus calcium, artefact control for SMM control-protein annotation, profiling panel (AID 1112); conditions: Cy5-CALM1 binding fluorescence, higher = more signal;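 further: score merges spot fluorescence with signal to noise from triplicate slides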
# [6] = probe aWnt5a binding to arrayed compounds – biochemical, biotinylated probe, 635/667 nm fluorescence, primary screen (AID 1113); conditions: small-molecule microarray, higher = more signal;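 further: score merges 667 nm fluorescence intensity with signal-to-noise per printed feature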
# [7] = probe aShh binding to arrayed compounds – biochemical, biotinylated probe, 635/667 nm fluorescence, primary screen (AID 1114); conditions: small-molecule microarray, higher = more signal;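 further: probe is biotin-labelled aShh protein from a stem cell growth factor screen; measures binding of labelled protein to compounds printed on the slide; score merges feature fluorescence at 667 nm with signal-to-noise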
# [8] = probe aNog binding to arrayed compounds – biochemical, biotinylated probe, 635/667 nm fluorescence, primary screen (AID 1115); conditions: small-molecule microarray, higher = more signal;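 further: probe is biotinylated aNog protein used at 0.15 µg/mL for 1 h at 4 C; z-score combines 667 nm fluorescence of each spot with its signal to noise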
# [9] = molecular target: Torsin-1A-interacting protein 1 (Homo sapiens) (UniProt Q5JTV8); experiment: compound microarray binding of lysate hLAP1 – cell lysate, small-molecule microarray, COS7 lysate, 635/667 nm fluorescence, primary screen (AID 1116); conditions: 635 nm fluorescence, higher = more signal
# Chain of Torsin-1A-interacting protein 1 (Homo sapiens) (Q5JTV8 whole entry, looked up): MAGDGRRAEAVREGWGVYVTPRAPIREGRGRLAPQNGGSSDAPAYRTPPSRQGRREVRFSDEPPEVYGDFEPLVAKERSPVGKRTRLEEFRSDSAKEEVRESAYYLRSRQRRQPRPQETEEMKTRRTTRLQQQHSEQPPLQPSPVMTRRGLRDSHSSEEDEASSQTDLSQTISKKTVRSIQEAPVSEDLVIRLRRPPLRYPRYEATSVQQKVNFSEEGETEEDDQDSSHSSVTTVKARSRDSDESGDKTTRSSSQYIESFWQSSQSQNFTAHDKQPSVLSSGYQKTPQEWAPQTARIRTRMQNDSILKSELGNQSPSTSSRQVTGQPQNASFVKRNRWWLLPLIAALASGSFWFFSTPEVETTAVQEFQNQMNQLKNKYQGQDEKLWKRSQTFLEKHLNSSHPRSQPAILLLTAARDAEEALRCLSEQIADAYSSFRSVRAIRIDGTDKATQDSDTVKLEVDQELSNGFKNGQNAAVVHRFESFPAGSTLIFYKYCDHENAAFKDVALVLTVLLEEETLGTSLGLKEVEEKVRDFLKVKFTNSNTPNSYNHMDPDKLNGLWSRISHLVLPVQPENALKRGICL
# [10] = molecular target: Alpha-bungarotoxin (Bungarus multicinctus) (UniProt P60615); experiment: compounds binding labelled alpha-BTX control protein – biochemical, small-molecule microarray, Alexa647 label, 635/667 nm fluorescence, artefact control for SMM control protein annotation, profiling panel (AID 1117); conditions: alpha-BTX-A647 binding fluorescence, higher = more signal
# Chain of Alpha-bungarotoxin (Bungarus multicinctus) (P60615 whole entry, looked up): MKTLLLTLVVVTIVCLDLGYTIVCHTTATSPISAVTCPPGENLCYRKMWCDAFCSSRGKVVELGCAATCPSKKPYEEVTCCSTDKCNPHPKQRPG
# Albumin (Bos taurus) = Albumin (Bos taurus) (UniProt P02769); experiment: compounds binding labelled BSA control protein – biochemical, small-molecule microarray, Alexa647 label, 635/667 nm fluorescence, artefact control for SMM control protein annotation, profiling panel (AID 1118); conditions: BSA-A647 binding, fluorescence 635 nm, higher = more signal;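 further: score merges 667 nm emission intensity and signal-to-noise per printed compound spot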
# Chain of Albumin (Bos taurus) (P02769 whole entry, looked up): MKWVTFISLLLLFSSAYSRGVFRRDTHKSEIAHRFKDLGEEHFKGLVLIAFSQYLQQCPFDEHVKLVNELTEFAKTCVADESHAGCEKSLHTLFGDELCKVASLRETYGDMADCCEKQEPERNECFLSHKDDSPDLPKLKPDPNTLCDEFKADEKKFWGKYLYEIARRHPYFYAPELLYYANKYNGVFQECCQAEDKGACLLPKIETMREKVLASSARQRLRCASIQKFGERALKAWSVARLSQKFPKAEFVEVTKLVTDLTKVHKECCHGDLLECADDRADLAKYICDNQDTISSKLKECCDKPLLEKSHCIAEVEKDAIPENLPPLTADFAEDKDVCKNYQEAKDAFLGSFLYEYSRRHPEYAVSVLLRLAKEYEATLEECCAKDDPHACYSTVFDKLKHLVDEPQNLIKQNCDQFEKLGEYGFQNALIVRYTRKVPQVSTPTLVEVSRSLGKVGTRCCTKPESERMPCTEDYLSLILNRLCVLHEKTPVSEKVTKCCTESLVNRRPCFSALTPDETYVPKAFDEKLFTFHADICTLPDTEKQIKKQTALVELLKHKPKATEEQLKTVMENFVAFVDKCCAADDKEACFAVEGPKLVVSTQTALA
# [11] = probe aXIP binding to arrayed compounds – biochemical, NeuroSMM set, 635/667 nm fluorescence, primary screen (AID 1119); conditions: small-molecule microarray, higher = more signal, called active from +8 up or from −8 down;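 further: probe is the protein aXip251-270 applied at 1 µg/mL to compound-printed slides; binding of probe to printed compounds measured as 667 nm fluorescence plus signal to noise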
# [12] = probe aNOTCH3 binding on compound microarray – biochemical, small-molecule microarray, 635/667 nm fluorescence, primary screen (AID 1120); conditions: higher = more signal;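 further: probe is a biotin-tagged antibody raised against NOTCH3 rather than NOTCH3 protein; score merges spot fluorescence near 667 nm with spot signal to noise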
# [13] = probe aNOTCH2 binding on compound microarray – biochemical, small-molecule microarray, 635/667 nm fluorescence, primary screen (AID 1121); conditions: higher = more signal;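 further: score merges feature fluorescence read at 667 nm with its signal to noise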
# [14] = molecular target: Carbonic anhydrase 2 (Homo sapiens) (UniProt P00918); experiment: compounds binding carbonic anhydrase 2 – biochemical, small-molecule microarray, Alexa647-labelled CAII, profiling panel (AID 1122); conditions: CAII-A647 binding fluorescence, higher = more signal
# [15] = COS7 lysate on small-molecule microarray, probe aHis, 635 nm (AID 1123); conditions: COS7 cell lysate, fluorescence, higher = more signal;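 further: z-score combines 667nm fluorescence intensity with signal-to-noise per printed compound spot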
# [16] = probe aLAP1 signal on lysate-treated microarray – cell lysate, small-molecule microarray, COS7 lysate, primary screen (AID 1124); conditions: probe aLAP1, fluorescence, higher = more signal;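 further: lysate comes from COS7 cells expressing LAP1 and is applied at 0.3 µg/mL; score merges spot fluorescence near 667 nm with signal-to-noise over triplicate slides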
# Sam68 (KHDRBS1) = experiment: compounds binding KHDRBS1 protein – biochemical, small-molecule microarray, 635 nm fluorescence, primary screen (AID 1125); conditions: higher = more signal;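 further: score merges 667 nm channel intensity with signal to noise over triplicate slides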
# [17] = system: Chordin-like protein 2 (CHRDL2); experiment: compounds binding chordin-like 2 – biochemical, small-molecule microarray, 635 nm fluorescence, primary screen (AID 1126); conditions: fluorescence 635 nm, higher = more signal;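 further: printed compound slides probed with Chrdl2 protein at 4 µg/mL for 1 h at 4 C; score merges 667 nm emission intensity with signal to noise over three replicate slides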
# [18] = molecular target: Concanavalin-A (Canavalia ensiformis) (UniProt P02866); experiment: compounds binding concanavalin A lectin – biochemical, small-molecule microarray, Alexa647 label, 635 nm, artefact control for SMM control protein annotation, primary screen (AID 1127); conditions: ConA-A647 binding fluorescence, higher = more signal;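 further: z combines 667 nm emission intensity with signal-to-noise across three replicate slides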
# Chain of Concanavalin-A (Canavalia ensiformis) (P02866 whole entry, looked up): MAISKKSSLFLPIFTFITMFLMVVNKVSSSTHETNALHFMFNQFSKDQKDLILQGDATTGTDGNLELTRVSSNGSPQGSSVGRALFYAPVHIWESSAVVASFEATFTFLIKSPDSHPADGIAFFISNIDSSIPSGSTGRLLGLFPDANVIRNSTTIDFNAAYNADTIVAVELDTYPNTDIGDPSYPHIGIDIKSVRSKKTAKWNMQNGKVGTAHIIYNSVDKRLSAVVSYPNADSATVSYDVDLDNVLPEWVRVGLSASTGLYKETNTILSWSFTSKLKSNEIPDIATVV
Structure (SMILES),composite z-score [1],z-score [2],composite z-score [3],composite z-score [4],composite z-score [5],composite z-score [6],composite z-score [7],composite z-score [8],composite z-score [9],composite z-score [10],composite z-score (Albumin (Bos taurus)),composite Z-score [11],composite z-score [12],composite z-score [13],composite z-score [14],composite z-score [15],composite z-score [16],composite z-score (Sam68 (KHDRBS1)),composite z-score [17],composite z-score [18]
CC(C)NC(=O)[C@@]1(c2ccc([N+](=O)[O-])cc2)CC(=O)N(C2CCCCC2)[C@@H]1c1ccc(CO)cc1,1.46,-0.778,-0.016,-0.0034,-0.0027,0.0115,-0.553,0.275,2.08,0.621,0.807,-0.107 (inactive),0.325,-0.245,0.729,2.17,0.94,1.26,-0.0413,1.02
COC(=O)[C@@H]1N=C(c2ccc(OCCCO)cc2)O[C@@H]1C,0.783,2.62,0.309,-0.226,-1.2,-0.148,0.233,-0.356,1.71,-0.294,-0.867,-0.385 (inactive),0.0893,-0.082,-0.153,-0.223,0.905,0.973,-0.155,0.0255
O=C1OCCC=C[C@H]2OC34C=CCN(Cn5nnc6ccccc65)C(=O)[C@H]3N(CCCO)C(=O)[C@@H]4C12 (stereo not given in full),-0.69,-0.642,-1.02,-0.5,-0.0354,-0.112,-0.388,-0.527,0.879,0.204,-0.841,-0.0287 (inactive),-0.353,-0.13,0.0109,-1.05,1.45,-0.674,-0.433,-1.2
CCOC(=O)C[C@H]1[C@H](OC(=O)c2ccc(C(=O)c3ccccc3)cc2)[C@@H](NC(=O)c2ccc3ccccc3n2)c2cc(OCCCO)ccc2N1C(=O)Cc1ccc(OC)cc1,0.947,0.361,0.471,1.08,0.0823,-0.202,0.0115,-0.259,-0.0179,-0.0434,0.567,-0.201 (inactive),0.0779,-0.153,-0.175,0.759,-0.263,0.627,-0.384,0.93
C=CC[C@@]1(C(=O)NCCCOC)N=C(c2ccc(OCCCO)cc2)O[C@@H]1c1ccccc1,1.06,-0.449,-0.526,1.94,0.626,0.155,-0.102,0.365,2.89,-0.146,0.8,0.604 (inactive),0.169,0.0977,0.597,3.2,0.601,0.316,-0.919,0.174

# From PubChem BioAssay
